From PubChem BioAssay (Tox21)
Inconclusive results are not listed. A number with no mark means an inactive call. Active and inactive are the calls of the source. Calls follow the shape of the dose curve; as a rule, active = well fitted inhibition curve with a large enough effect in the signal ratio in the repeat runs, with a control signal flat; inconclusive = weak or mixed curves, or effect the other way; inactive = flat fitted curve, though single readings scatter; the % refers to the signal ratio.

Target: D(2) dopamine receptor (Homo sapiens) (UniProt P14416)
Sequence (P14416 whole entry, looked up): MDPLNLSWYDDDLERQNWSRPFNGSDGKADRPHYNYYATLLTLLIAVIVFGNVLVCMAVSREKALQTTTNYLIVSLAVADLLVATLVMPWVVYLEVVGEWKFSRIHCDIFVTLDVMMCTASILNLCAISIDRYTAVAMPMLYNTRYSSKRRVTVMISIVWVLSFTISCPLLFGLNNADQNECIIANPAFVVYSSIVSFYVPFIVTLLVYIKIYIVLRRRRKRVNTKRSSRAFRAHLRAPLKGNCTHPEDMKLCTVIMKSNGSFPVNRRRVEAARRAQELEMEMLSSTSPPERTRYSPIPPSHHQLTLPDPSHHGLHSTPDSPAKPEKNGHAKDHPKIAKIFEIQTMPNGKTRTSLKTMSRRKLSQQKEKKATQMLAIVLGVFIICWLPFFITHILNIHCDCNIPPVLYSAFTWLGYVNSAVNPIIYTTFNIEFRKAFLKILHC
Assay: Dopamine D2 receptor (DRD2) small molecule antagonists, cell-based qHTS assay (AID 1963595)
Conditions: HEK293-DRD2 cAMP HTRF antagonist mode; series mostly up to 92.4 µM; activity change, negative = inhibition: at the top concentration
Excerpt: National Center for Advancing Translational Sciences [NCATS]
Division of Preclinical Innovation [DPI]
U.S. Environmental Protection Agency [EPA]
National Institutes of Environmental Health Sciences [NIEHS]
National Toxicology Program [NTP]
U.S. Food and Drug Administration [FDA]
DRD2 is the D2 subtype of the dopamine receptor, which is coupled to Gi subtype of G protein-coupled receptor. This G protein-coupled receptor inhibits adenylyl cyclase activity. The DRD2-HEK293 cell line stably expressing D2 dopamine receptor can be used for screening agonists and antagonists of interactions between D2 and its ligands. The Hek293-DRD2 cAMP assay is based on HTRF technology. It measures changes of cAMP accumulation in response to Gi coupled GPCR activation or inhibition.
Tox21 Assay Protocol Summary:
DRD2-Hek293 cells were dispensed at 600 cells/3uL/well in 1536-well white plates using a Multidrop Dispenser. After the assay plates were incubated at a 37 C/5% CO2 incubator for 24 h, 1 uL of Ro20-1724 at final concentration of 0.1 mM was transferred to the assay plate by a Flying Reagent Dispenser. Following Ro20-1724 addition, 23 nL of compound dissolved in DMSO, positive controls or DMSO only was added to the assay plates via Wako pintool station. The assay plates were incubated at room temperature for 10 min. Next, 1 uL of mixture of NKH477 (final concentration at 200 nM) and quinpirole (final concentration at 12 nM) was added into the plates. After the assay plates were incubated at room temperature for an additional 30 min, 2.5 ul/well of cAMP-d2 and 2.5 ul/well of anti-cAMP-cryptate were added respectively into the assay plates using a Flying Reagent Dispenser. The plates were incubated at room temperature for 1 h. The fluorescence intensity in the plates was measured at 340 nm excitation and 665 & 620 nm emission by an Envision plate reader.
% is scaled to controls: 0 for no effect and ±100 for the full control effect; potency is read from the fitted curve at half-maximal effect.

Row | SMILES | activity change, negative = inhibition | Potency
1 | CC(C)[C@@H](Nc1ccc(C(F)(F)F)cc1Cl)C(=O)OC(C#N)c1cccc(Oc2ccccc2)c1 (stereo not given in full) | 12.5% | –
2 | NS(=O)(=O)C(F)(F)C(F)(F)C(F)(F)C(F)(F)C(F)(F)C(F)(F)C(F)(F)C(F)(F)F | 7.48% | –
3 | CCCN(CCC)C(=O)Cc1c(-c2ccc(Cl)cc2)nc2ccc(Cl)cn12 | 0.144% [at 42.5 µM] | –
4 | CN1C(=O)COc2c(C(=O)NC3CN4CCC3CC4)cc(Cl)cc21 (stereo not given) | 5.48% [at 42.5 µM] | –
5 | Cc1cc(C2CC2)nc(Nc2ccccc2)n1 | 5.52% | –
6 | CNC(=O)Oc1ccc(N(C)C)c(C)c1 | 9.47% | –
7 | CN(N=O)c1ccc([N+](=O)[O-])cc1 | 4.28% | –
8 | Cc1ccc(S(=O)(=O)N[C@@H](CCCCN)C(=O)CCl)cc1 | -2.5% [at 42.5 µM] | –
9 | CCOC(=O)c1ncn2c1CN(C)C(=O)c1c(I)cccc1-2 | 7.62% [at 42.5 µM] | –
10 | CCOC(=O)CC(=O)CCl | 5.04% | –
11 | CC(C)(C)C(O)C(Oc1ccc(Cl)cc1)n1cncn1 (stereo not given) | 3.2% | –
12 | C[C@@H]1CC2=CC(=O)CC[C@@H]2[C@H]2CC[C@@]3(C)[C@@H](CC[C@]3(C)O)[C@@H]21 | 0.943% [at 42.5 µM] | –
13 | O=[N+]([O-])c1ccc2c3c(cccc13)CC2 | -17.9% | –
14 | O=c1[nH]c2ccccc2o1 | -0.897% | –
15 | CC(Oc1ccc(Oc2ncc(C(F)(F)F)cc2Cl)cc1)C(=O)O (stereo not given) | -5.15% | –
16 | Clc1ccc(-c2ccccc2)cc1 | -8.61% | –
17 | COc1cc(CCN)cc(OC)c1OC | -3.36% | –
18 | O=S(=O)(O)C(F)(F)C(F)(F)C(F)(F)C(F)(F)F | -3.7% | –
19 | O=C(CCCN1CCC(n2c(=O)[nH]c3ccccc32)CC1)c1ccc(F)cc1 | – | 0.0422 µM (active)
20 | O=C(NC(=O)c1c(F)cccc1F)Nc1cc(Cl)c(Oc2ncc(C(F)(F)F)cc2Cl)c(Cl)c1 | 10.9% | –

Row | SMILES | activity change, negative = inhibition | Potency
21 | CC(C)Br | 3.74% | –
22 | CC(C)(c1ccccc1)c1ccc(O)cc1 | – | 61.1 µM (active)
23 | O=c1[nH]c2ccccc2n1C1CCNCC1 | 7.98% [at 42.5 µM] | –
24 | Nc1c(Cl)c(F)nc(OCC(=O)O)c1Cl | -6.63% | –
25 | CCOCn1c(-c2ccc(Cl)cc2)c(C#N)c(Br)c1C(F)(F)F | 0.966% | –
26 | CCCCCCCCBr | 9.08% | –
27 | CC(C)(C)C(=O)C(Oc1ccc(Cl)cc1)n1cncn1 (stereo not given) | -7% | –
28 | CC(C)c1c(CN(C)C(C)Cc2ccccc2)n(C)n(-c2ccccc2)c1=O (stereo not given) | 25% [at 42.5 µM] | –
29 | CCCCCCC(=O)CCCCCC/C=C/C[C@@H](O)[C@H](O)[C@@](N)(CO)C(=O)O | 0.928% [at 18.9 µM] | –
30 | O=[N+]([O-])c1cc(C(F)(F)F)c(Cl)c([N+](=O)[O-])c1Cl | 1.04% | –
31 | C=COC(C)=O | -0.506% | –
32 | CCC(COC(=O)c1cc(OC)c(OC)c(OC)c1)(c1ccccc1)N(C)C (stereo not given) | -19.7% [at 42.5 µM] | –
33 | CC(=O)[O-].CC(=O)[O-].O.O.[Zn+2] | 1.34% | –
34 | Cc1cc(OC(=O)N(C)C)nn1C(=O)N(C)C | 17.8% | –
35 | CSc1ccc(C(=O)C(C)(C)N2CCOCC2)cc1 | 12.5% | –
36 | CC1(C(=O)Nc2ccc(O)c(Cl)c2Cl)CCCCC1 | -3.93% | –
37 | C/C(=C\c1ccccc1)[N+](=O)[O-] | 5.34% | –
38 | Nc1ccc([N+](=O)[O-])cc1[N+](=O)[O-] | -2.1% | –
39 | CC(C)N(C(=O)SC/C(Cl)=C/Cl)C(C)C | 0.283% | –
40 | CCC(C)(c1ccc(O)cc1)c1ccc(O)cc1 | – | inactive
